Here are results for ten compounds from PubChem BioAssay.

The nature of assay [1]: inhibitors of TNFa-induced NFkB p65 translocation, primary screen, imaging, HUVEC, MLSMR starter and 10KST1 sets (AID 438;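 active = inhibition above 20% together with a positive visual image hit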;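 note: compound added about 3h40 before a 20 min TNFalpha stimulation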;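 for inhibition: signal is the nuclear over cytoplasmic p65 intensity ratio per well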). Particulars: HUVEC TNFa-induced p65 nuclear translocation; cell count: measured here: nuclei count (cytotoxicity indicator), at 2.08 µM; inhibition: at 2 µM, stronger effect = higher value, 0% TNFa-plus-vehicle, 100% no-TNFa wells.
Assay [2] in a line: reduction of polyQ htt aggregates in cells – imaging, exon1htt(103Q)mCFP cells, high-content imaging, primary screen (AID 483;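 active = visual image review flags a hit and inhibition of aggregation exceeds 20%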;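 note: compound exposure lasted 3 days before fixation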;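 for nuclei count: percent of the per-plate median nuclei count of sample wells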). Particulars: exon1htt(103Q)mCFP cell line, aggregate imaging, at 2 µM; inhibition of aggregation: stronger effect = higher value; nuclei count: measured here: cell count, toxicity.
The nature of assay [3]: endothelial E-selectin expression blockers – imaging, HUVEC, immunofluorescence, MLSMR starter and 10KST1 sets, primary screen (AID 487;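 active = visually confirmed hit in the image check and inhibition above 20%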;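 for inhibition: signal is fraction of cell area covered by stained E-selectin grains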;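 for nuclei count: 100% = median nuclei count of all wells on the same plate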). Conditions: HUVEC TNFalpha-induced E-selectin immunofluorescence imaging, at 2 µM; inhibition: stronger effect = higher value; nuclei count: measured here: cell number, toxicity.
The nature of assay [4]: Primary imaging screen for DUSP6 inhibitors that restore phospho-Erk in transfected HeLa cells, chemical complementation (AID 609;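 active = compounds giving at least 50% inhibition in the cell-based MKP-3 phosphatase rescue imaging test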;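 for inhibition: phospho-Erk level distribution per well compared with pooled transfected vehicle control wells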). Conditions: HeLa MKP-3 transfected, phospho-Erk imaging KS statistic, at 10 µM, cells stimulated with TPA for 15 min.
Assay [5] concerns the target Dual specificity protein phosphatase 6 (Homo sapiens) (UniProt Q16828). The description is as above. Particulars: HeLa MKP-3 transfected, phospho-Erk imaging KS statistic; at 10 µM; stronger effect = higher value; cells stimulated with TPA for 15 min.
The target of assay [6] is Voltage-gated potassium channel subunit beta-2 (Rattus norvegicus) (UniProt P62483). As to the kind of experiment: inhibitors of rat Kvbeta2 reductase activity – biochemical, NADPH fluorescence, primary screen (AID 622;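 active = fluorescence slope higher than the sample average by over 3 SD, cut at about -0.22 in these data, passing the limit was not always enough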;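 note: slope of raw intensity against log time taken from 70 to 1610 s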). Conditions: recombinant KvBeta, 4-cyanobenzaldehyde reduction, at 10 µM, stronger effect = higher value.
Voltage-gated potassium channel subunit beta-2 (Rattus norvegicus), sequence (P62483 whole entry, looked up): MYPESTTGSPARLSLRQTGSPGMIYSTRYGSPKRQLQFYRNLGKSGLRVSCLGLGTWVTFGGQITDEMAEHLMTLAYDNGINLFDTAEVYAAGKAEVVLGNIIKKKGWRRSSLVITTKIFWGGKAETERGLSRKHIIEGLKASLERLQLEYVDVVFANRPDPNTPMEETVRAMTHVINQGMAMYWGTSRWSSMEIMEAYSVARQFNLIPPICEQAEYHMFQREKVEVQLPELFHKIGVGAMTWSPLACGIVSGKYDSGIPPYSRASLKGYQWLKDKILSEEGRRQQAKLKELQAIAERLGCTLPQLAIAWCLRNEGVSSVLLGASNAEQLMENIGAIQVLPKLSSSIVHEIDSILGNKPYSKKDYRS
Assay [7] shares this target. As to the kind of experiment: enhancers of rat Kvbeta2 NADPH turnover – biochemical, NADPH fluorescence, primary screen (AID 623;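 active = NADPH fluorescence slope more negative than the mean of all samples by about 3 SD, 99.7% confidence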;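 note: fluorescence intensity change per second fitted from 20 to 320 s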). Particulars: Recombinant KvBeta, NADPH fluorescence decrease slope, 10 min; at 10 µM; stronger effect = lower value.
The target of assay [8] is Alpha-2C adrenergic receptor (Homo sapiens) (UniProt P18825). As to the kind of experiment: compounds altering alpha2C-coupled GIRK flux – cell-based, HEK293 alpha2C/GIRK1/2, thallium flux, primary screen (AID 624;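 active = fluorescence slope after compound addition differing from the mean of all screened samples at 99.7% confidence, in either direction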;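 note: slope of fluorescence ratio to pre-addition baseline per second over 15 to 24 s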). Conditions: thallium flux BTC fluorescence, at 10 µM, actives lie on both sides.
Alpha-2C adrenergic receptor (Homo sapiens), sequence (P18825 whole entry, looked up): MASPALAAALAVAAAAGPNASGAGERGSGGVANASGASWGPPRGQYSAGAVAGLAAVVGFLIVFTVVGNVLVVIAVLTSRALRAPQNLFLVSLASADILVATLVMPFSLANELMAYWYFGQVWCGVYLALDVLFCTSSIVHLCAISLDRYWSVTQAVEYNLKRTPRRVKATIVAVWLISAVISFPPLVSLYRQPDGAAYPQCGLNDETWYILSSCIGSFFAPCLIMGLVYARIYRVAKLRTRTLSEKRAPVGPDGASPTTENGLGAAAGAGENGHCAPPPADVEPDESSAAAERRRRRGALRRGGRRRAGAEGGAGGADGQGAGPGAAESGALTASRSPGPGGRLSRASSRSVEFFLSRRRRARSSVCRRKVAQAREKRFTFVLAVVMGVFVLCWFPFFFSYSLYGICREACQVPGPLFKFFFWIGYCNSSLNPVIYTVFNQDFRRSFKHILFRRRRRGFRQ
Assay [9] can be described thus: inhibitors of larval lipid processing in zebrafish, primary screen, whole organism, PED6 fluorescence, gall bladder and intestine (AID 686;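 active = a full or partial loss of lipid-probe fluorescence in the fish gall bladder, intestine or both, judged by eye; inactive = no fluorescence loss, or compound toxic to the fish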;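 note: larvae 5 to 7 days old with five fish per well; signal comes from phospholipase A2 cleavage of quenched PED6 carried via bile; overnight exposure to compound and PED6 before scoring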). Conditions: Zebrafish larvae PED6 lipid processing, fluorescence scoring; screened at 20 µM (by protocol).
The nature of assay [10]: loss of swimming-algae plug formation – whole organism, Chlamydomonas reinhardtii, WT vs cilia-less mutant, absorbance, 96-well, primary screen (AID 463189).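 Note: 0% = wild type cc124 cells in DMSO and 100% = ciliumless bld1 mutant cells.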 Particulars: Chlamydomonas reinhardtii gravitaxis, OD600 absorbance, 2 days; at 10 µM; stronger effect = higher value.
Assay [11] can be described thus: blockers of RIG-like receptor reporter activation – cell-based, Sendai virus stimulus, luciferase, 10K MLSCN set, TLR/RLR signaling modifier project, primary screen (AID 602276;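 active = inhibition at or above 50% at 10 µM; inactive = inhibition below 50%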;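 note: firefly luciferase from ISG56 promoter only with Renilla not read in this screen; 0% = Sendai virus plus DMSO and 100% = medium plus DMSO without virus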). Conditions: HEK293 RL24 IRF3 luciferase reporter, at 10 µM, stronger effect = higher value.
The nature of assay [12]: TLR3 IRF3 reporter activation blockers – cell-based, poly I:C stimulus, luciferase, 10K MLSCN set, primary screen (AID 602277;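 active = inhibition of the reporter signal at or above 50%; inactive = inhibition below 50%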). Particulars: HEK293-TLR3 RL24 IRF3 luciferase reporter, at 10 µM, stronger effect = higher value.
[13] abbreviates: measured here: cell density z-score.
Where [14] appears, read: measured here: nuclear c-Myc green intensity z-score.
Setting [15] is: measured here: nuclear pErk red intensity z-score, stronger effect = higher value.

Values joined by “and” are separate entries in the source; they are usually repeats but may differ in a detail not shown here. Equal values may be shown once. Active and inactive are the calls of the source.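 Rule for the calls, unless noted: active = inhibition at or above 50% relative to wild type and mutant plate controls; inactive = inhibition below 50%.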

Dual specificity protein phosphatase 6 (Homo sapiens), sequence (Q16828 whole entry, looked up): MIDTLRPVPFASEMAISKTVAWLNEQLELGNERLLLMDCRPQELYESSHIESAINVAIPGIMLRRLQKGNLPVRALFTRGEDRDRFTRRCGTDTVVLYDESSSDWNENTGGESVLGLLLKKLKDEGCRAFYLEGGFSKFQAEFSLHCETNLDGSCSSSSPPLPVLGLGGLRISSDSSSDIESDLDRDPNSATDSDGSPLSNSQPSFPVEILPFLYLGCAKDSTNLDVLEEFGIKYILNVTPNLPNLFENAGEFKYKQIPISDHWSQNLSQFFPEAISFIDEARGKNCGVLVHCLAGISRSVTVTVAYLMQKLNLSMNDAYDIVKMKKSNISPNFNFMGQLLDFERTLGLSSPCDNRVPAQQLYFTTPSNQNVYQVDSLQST

For `COC(=O)CCC(=O)CN`, in assay [1], the cell count was 462. The inhibition in [1] is -0.2% (inactive); in assay [3], -32.6% (inactive); in assay [5] it was 14.6% (inactive); in assay [10], -6.73% (inactive); in assay [11], 5.54% (inactive); in [12], 25.1% (inactive). Also, the inhibition of aggregation in assay [2] is 0.3% (inactive). The figures for the nuclei count in assay [2] and in assay [3] were 95.2% and 108%, respectively. For the same compound, the figures for the z-score in [4] (setting [13]), in assay [4] (setting [14]) and in [4] (setting [15]) were -0.857, 0.817 and -0.467, respectively. For the same compound, the fluorescence slope in assay [6] was -0.446 (inactive). In assay [7], the NADPH fluorescence slope was -6.5e-05 (inactive). Besides, the slope in assay [8] is 0.00417 (inactive). In assay [9], the compound was called inactive.
`COc1ccc(-c2nnc3sc(-c4c(OC)cccc4OC)nn23)cc1`: the cell count in assay [1] was 498. The inhibition in assay [1] was -7.5% (inactive); in [3] it was -176% (inactive); in assay [5] it was -6.06% (inactive); in assay [10], 14.7% (inactive); in assay [11] it was 11.7% (inactive); in [12] it was 13% (inactive). Besides, the inhibition of aggregation in [2] is 26.2% (inactive). In addition, the nuclei count stood at 28.4% in assay [2] and 131% in assay [3]. Moreover, the z-score in assay [4] (setting [13]) was -0.466; in [4] (setting [14]), -2.13; in [4] (setting [15]), -0.0898. Also, the fluorescence slope in [6] is -0.435 (inactive). The NADPH fluorescence slope in [7] was -0.000139 (inactive). For the same compound, in [8], the slope is 0.00691 (inactive). Besides, in assay [9], the call was inactive.
For `CCOC(=O)c1[nH]c2ccc(Br)cc2c1NC(=O)CCN1CCC(C(=O)OCC)CC1`, the cell count in [1] came out at 566. Besides, the inhibition in [1] is -16.7% (inactive); in assay [3], -91.6% (inactive); in assay [5] it was -0.674% (inactive); in assay [10] it was 15.3% (inactive); in assay [11] it was 7.83% (inactive); in assay [12] it was -1.42% (inactive). The inhibition of aggregation in assay [2] was 2.2% (inactive). Moreover, the nuclei count in [2] stood at 96.4%; in [3] it was 130%. In addition, the values for the z-score in assay [4] (setting [13]), in assay [4] (setting [14]) and in [4] (setting [15]) were 1.13, -1.08 and 0.103, respectively. In assay [6], the fluorescence slope was -0.523 (inactive). The NADPH fluorescence slope in assay [7] was -2.9e-05 (inactive). In addition, in assay [8], the slope is 0.00522 (inactive). Also, the compound was called inactive in [9].
Take `CCCCC(=O)Nc1c(O)c2ccccc2[nH]c1=O`: in [1], the cell count stood at 450. The inhibition in assay [1] was 1.5% (inactive); in assay [3], -155% (inactive); in assay [5], -8.95% (inactive); in assay [10], -4.89% (inactive); in assay [11], 2.04% (inactive); in assay [12] it was 1.03% (inactive). For the same compound, the inhibition of aggregation in [2] was -22.7% (inactive). Further, the nuclei count in [2] amounted to 104%; in [3], 137%. The z-score in [4] (setting [13]) was -1.21; in assay [4] (setting [14]), 0.174; in assay [4] (setting [15]), 1.14. In assay [6], the fluorescence slope was -0.491 (inactive). Besides, the NADPH fluorescence slope in assay [7] is -0.000197 (inactive). In addition, the slope in assay [8] was 0.00511 (inactive). The result in assay [9] was inactive.
Consider `CC(=O)OC(C)C[N+](C)(C)C` (stereo not given), for which, in assay [1], the cell count was 551. Also, the inhibition in assay [1] is 2.7% (inactive); in [3], -37.2% (inactive); in assay [5], 5.42% (inactive); in assay [10], 4.19% (inactive) and 8.31% (inactive); in assay [11], 8.52% (inactive); in assay [12], 29.7% (inactive). Moreover, the inhibition of aggregation in [2] is -10.4% (inactive). In addition, the nuclei count was 93.2% in assay [2] and 109% in assay [3]. For the same compound, the z-score in assay [4] (setting [13]) is -0.162; in [4] (setting [14]), 0.661; in assay [4] (setting [15]), -1.46. In [6], the fluorescence slope is -0.469 (inactive). The NADPH fluorescence slope in assay [7] is -5.5e-06 (inactive). The slope in assay [8] is 0.0149 (active). Further, the compound was called inactive in [9].
With `Nc1ccc(S(=O)(=O)c2ccc(N)cc2)cc1`, the cell count in [1] is 511. Besides, the inhibition in assay [1] was -1.5% (inactive); in assay [3], -20.6% (inactive); in assay [5] it was 16.8% (inactive); in assay [10], 8.87% (inactive); in [11], -3.01% (inactive); in [12] it was 11.3% (inactive). The inhibition of aggregation in assay [2] is 0.3% (inactive). Further, the nuclei count is 103% in assay [2] and 106% in assay [3]. Besides, the results for the z-score in [4] (setting [13]), in assay [4] (setting [14]) and in [4] (setting [15]) were -0.829, 0.112 and 0.308, respectively. Moreover, in [6], the fluorescence slope is -0.465 (inactive). In addition, the NADPH fluorescence slope in assay [7] was 3.3e-05 (inactive). Moreover, the slope in assay [8] was 0.00573 (inactive). For the same compound, in assay [9], the compound was called inactive.
As to `NC(CO)C(=O)NNCc1ccc(O)c(O)c1O` (stereo not given), the cell count in [1] is 571. Moreover, the inhibition in assay [1] was -9.9% (inactive); in [3] it was -52.2% (inactive); in assay [5], 3.45% (inactive); in assay [10], -0.599% (inactive) and -9.6% (inactive); in [11], 8.18% (inactive); in assay [12], 29.4% (inactive). Further, the inhibition of aggregation in [2] is -16.9% (inactive). Also, the nuclei count came out at 117% in [2] and 124% in [3]. The z-score in assay [4] (setting [13]) is 0.364; in [4] (setting [14]) it was 0.175; in assay [4] (setting [15]), -0.65. Further, the fluorescence slope in assay [6] is -0.466 (inactive). Moreover, the NADPH fluorescence slope in [7] was -6.2e-05 (inactive). In addition, the slope in assay [8] was 0.00539 (inactive). The result in assay [9] was inactive.
Consider `OC(CCN1CCCC1)(c1ccccc1)C1CCCCC1` (stereo not given), for which the cell count in [1] was 573. For the same compound, the inhibition was 6.7% (inactive) in [1]; -40.8% (inactive) in assay [3]; 19.2% (inactive) in assay [5]; 37.7% (inactive) in assay [10]; 0.492% (inactive) in assay [11]; -2.26% (inactive) in [12]. Moreover, the inhibition of aggregation in assay [2] was -8.9% (inactive). Further, the nuclei count in assay [2] came out at 114%; in assay [3], 106%. Further, the z-score is 1.31 in [4] (setting [13]), -0.388 in assay [4] (setting [14]) and -1.18 in [4] (setting [15]). Also, the fluorescence slope in [6] was -0.528 (inactive). Besides, in assay [7], the NADPH fluorescence slope is -6.1e-05 (inactive). Moreover, the slope in assay [8] is 0.00512 (inactive). Moreover, the outcome in [9] was inactive.
For the compound `CC(=O)OCC(=O)[C@@]1(O)CC[C@H]2[C@@H]3CCC4=CC(=O)C=C[C@]4(C)[C@@]3(Cl)[C@@H](Cl)C[C@@]21C`, in assay [1], the cell count is 574. Also, the inhibition in assay [1] was -7.2% (inactive); in assay [3] it was -50.9% (inactive); in assay [5], 11.3% (inactive); in [10] it was 18.7% (inactive); in [11], 5.49% (inactive); in assay [12] it was 38.2% (inactive). Further, the inhibition of aggregation in assay [2] was -27.9% (inactive). Also, the figures for the nuclei count in assay [2] and in assay [3] were 64.3% and 118%, respectively. In addition, the figures for the z-score in assay [4] (setting [13]), in assay [4] (setting [14]) and in assay [4] (setting [15]) were 0.892, 0.179 and 0.325, respectively. In [6], the fluorescence slope was -0.484 (inactive). Moreover, the NADPH fluorescence slope in [7] was -5.1e-05 (inactive). Besides, the slope in assay [8] was 0.00396 (inactive). In addition, the outcome in [9] was inactive.
Take `Cc1ccc(C)c(OCCCC(C)(C)C(=O)O)c1`: in assay [1], the cell count was 624. Also, the inhibition is -1.4% (inactive) in [1]; -52.3% (inactive) in assay [3]; 7.39% (inactive) in assay [5]; 36% (inactive) in [10]; 17.7% (inactive) in assay [11]; 39.7% (inactive) in assay [12]. The inhibition of aggregation in assay [2] was 26.1% (inactive). Also, the nuclei count in assay [2] was 107%; in assay [3], 122%. For the same compound, the z-score in [4] (setting [13]) turned out to be 0.389; in assay [4] (setting [14]), 0.0218; in [4] (setting [15]), 0.246. Also, in assay [6], the fluorescence slope was -0.536 (inactive). For the same compound, the NADPH fluorescence slope in assay [7] is -3.5e-05 (inactive). Also, the slope in assay [8] was 0.00591 (inactive). In addition, the compound was called inactive in [9].
